Screening results from PubChem.
D2 PAM-1: positive allosteric modulators of human D2 dopamine receptor | DiscoveRx D2 beta-arrestin cells, luminescence, 90 min; 100% = 57 uM dopamine signal | potentiation, % (no concentration beside the values) | 360,000 compounds, 0.23% hits | AID 624464; in the data active = potentiation above about 50%
Target sequence (P14416 whole entry, looked up): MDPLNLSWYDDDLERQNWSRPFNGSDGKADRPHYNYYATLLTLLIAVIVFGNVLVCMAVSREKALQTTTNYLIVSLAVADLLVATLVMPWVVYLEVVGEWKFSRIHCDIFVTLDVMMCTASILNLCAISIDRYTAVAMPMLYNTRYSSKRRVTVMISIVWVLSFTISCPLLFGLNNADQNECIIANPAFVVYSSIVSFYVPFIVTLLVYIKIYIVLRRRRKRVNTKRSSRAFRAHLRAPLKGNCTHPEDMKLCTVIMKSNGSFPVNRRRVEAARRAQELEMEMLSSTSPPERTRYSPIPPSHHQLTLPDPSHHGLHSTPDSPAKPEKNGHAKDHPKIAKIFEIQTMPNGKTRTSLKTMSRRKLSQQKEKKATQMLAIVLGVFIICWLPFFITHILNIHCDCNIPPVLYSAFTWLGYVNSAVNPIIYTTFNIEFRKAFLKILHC
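PathHunter D2 cells, attached overnight at 37 deg C, received compound in DMSO plus dopamine at EC20 (50 nM final) for 90 min at 37 deg C. Beta-arrestin recruitment was read as luminescence after 1 h with detection reagent at ambient temperature.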
D2 ag-1: D2 dopamine receptor (human) agonism; P14416; HEK293 T-REx D2 cells, calcium flux agonist mode; activation, % at 2 µM; 340,000 compounds, 0.53% hits; AID 485358;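 active = activation over 3 SD above normal in the single-dose calcium agonist read, cut at about 30% in these data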; note: 0% is about no effect
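Agonism scored from kinetic calcium signal (1 read/sec, 180 s) following compound pin transfer, after a 10 s baseline. Cells: HEK293 Trex line expressing inducible D2 receptor coupled to calcium, dye-loaded after overnight culture at 30 C.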
D2 ag-2: human D2 receptor agonism in beta-arrestin assay | DiscoveRx PathHunter D2 beta-arrestin, luminescence, 90 min; 100% = 57 uM dopamine signal | activation, % (test concentration not listed) | 360,000 compounds, 0.084% hits; in the data active = activation above about 40%
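DiscoveRx PathHunter D2 beta-arrestin cells (2,100/well) attached overnight, then compound-stimulated 90 min at 37 C in HBSS/10 mM HEPES/0.1% Tween-20 buffer; beta-galactosidase complementation read by luminescence after 1 h at ambient temperature. Dopamine 57 uM final (EC100) as control.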
D2 PAM-2: D2 dopamine receptor (human) potentiation | P14416 | HEK293 T-REx D2, calcium flux, EC20 dopamine potentiation | potentiation, % at 10 µM | 340,000 compounds, 0.34% hits;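 active = potentiation over 3 SD above the plate norm, cut at about 30% in these data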; note: 0% is about no effect
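Cells plated with tetracycline inducer and held overnight at 30 C; calcium dye loaded 30–90 min at room temperature; baseline taken, compound added and read 180 s; EC20 dopamine then added and read 180 s.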
D2 antag: antagonists of human D2 dopamine receptor; P14416; AID 485344; HEK293 TREx D2 cells, calcium flux, dopamine EC80; inhibition, % at 10 µM; 340,000 compounds, 2% hits; in the data active = inhibition above about 30%; inactive = below that, where a call was filed; note: 0% is about no effect
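Calcium mobilization kinetics were recorded at 1 s intervals in tetracycline-induced HEK293 T-REx D2 cells, first for 180 s after compound addition and then 180 s after EC80 dopamine.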
The depositor's hits bear a star; . = no result given. Sampled rows, rich in hits. Any-hit rate of the full collection: about 2.4%.

SMILES	D2 PAM-1	D2 ag-1	D2 ag-2	D2 PAM-2	D2 antag
O=C(CCCn1c(=O)c2ccccc2n(Cc2cccc(F)c2)c1=O)NC1CCN(Cc2ccccc2)CC1	.	18.0	.	-19.7	39.6*
CCCc1nnc(NC(=O)COc2ccc3c(c2)OCO3)s1	3.6	-2.2	0.1	-13.1	-1.3
Cc1ccc(CC(=O)Nc2nncs2)cc1	4.0	0.3	0.1	-0.5	47.3*
Cc1ccc2nc(-c3ccc(Cl)c(NC(=O)c4ccc5c(c4)OCCO5)c3)oc2c1	.	.	.	-1.2	.
CN(CC(=O)Nc1cccc(F)c1)C(=O)c1cc([N+](=O)[O-])ccc1N1CCCCC1	-26.4	-1.5	-4.8	-0.4	41.6*
c1ccc(Cc2cc[n+](Cc3ccccn3)cc2)cc1	-2.1	-0.1	-1.9	8.8	42.0*
Cc1ccc(C)c(N2N=C(C(=O)O)CCC2=O)c1	-1.8	0.3	1.4	-8.2	5.6
CCN(CC)c1cc(C)c2cc(NC(=O)/C=C/c3cc(OC)c(OC)c(OC)c3)ccc2n1	.	-1.8	.	7.1	.
Fc1cccc(Cc2noc(CN3CCOCC3)n2)c1	-11.3	0.5	-4.2	-6.0	8.3
COc1ccc(NS(=O)(=O)c2ccc(-n3cccn3)cc2)cc1OC	.	0.0	.	16.9	.
COc1ccc(NC(=S)NC2CCN(Cc3ccccc3)CC2)cc1OC	-14.9	0.5	1.1	-18.3	23.2
Fc1ccc(C2=NN(c3ccccc3)C(c3ccco3)C2)cc1 (centres undefined)	-4.1	-0.7	-9.0	18.3	-34.8
Cc1c(C(=O)NCCN2C(=O)S/C(=C\c3cccnc3)C2=O)cccc1[N+](=O)[O-]	-9.2	0.2	1.0	0.6	-2.2
COc1ccc(OCCCCn2c(C3CC(=O)N(c4cccc(Cl)c4)C3)nc3ccccc32)cc1 (centres undefined)	.	-0.3	.	3.5	.
CC1=CC2=NC(=O)/C(=C/c3coc4ccc(Cl)cc4c3=O)C(=N)N2O1	0.0	64.1*	1.1	-3.9	2.5
Cc1ccc(C)c(N(C)S(=O)(=O)c2ccc3[nH]cc(C(=O)NC4CCCC4)c(=O)c3c2)c1	.	.	.	-7.4	.
CSCCC(NS(=O)(=O)c1ccc2[nH]c(=O)c(=O)[nH]c2c1)C(=O)O (centres undefined)	-4.4	-1.0	-1.2	-8.5	35.7*
O=C(Cn1c2[n+](c3ccc(C(F)(F)F)cc31)CCCCC2)c1ccc2c(c1)OCCO2	-12.5	0.1	-8.4	-22.7	21.3
O=C(NCCCN1CCC(Cc2ccccc2)CC1)c1ccc2nc(N3CCOCC3)sc2c1	-29.3	-0.1	-6.2	-19.6	48.0*
CCOc1ccc(Nc2oc(-c3ccc(COc4ccc(OC)cc4)o3)nc2C#N)cc1	.	0.3	.	6.8	.
CCOc1ccc(CN2CCCC(CO)(Cc3ccccc3F)C2)cc1 (centres undefined)	-4.4	0.4	-5.1	-35.1	66.8*
CCOC(=O)c1sc(NC(=O)CSc2nc(C)cc(C)n2)c(C#N)c1C	-2.3	0.3	-1.5	0.6	4.2
Cc1sc2nc(CSC(C)C(=O)Nc3ccc(C#N)cc3)[nH]c(=O)c2c1C (centres undefined)	-13.0	0.5	-4.7	0.0	-5.5
COc1ccc(C(=O)c2ncc(C(F)(F)F)cc2Cl)cc1	-6.9	-0.4	1.8	6.8	-9.5
COc1ccc(-c2cc3nc(-c4ccc(C)cc4)cc(C(F)(F)F)n3n2)cc1	.	-2.3	.	-1.3	.
SMILES	D2 PAM-1	D2 ag-1	D2 ag-2	D2 PAM-2	D2 antag
Cc1ccc(CN2CCN(/N=C/c3ccc(C(F)(F)F)cc3)CC2)cc1	-15.2	-0.1	1.1	-3.2	-25.9
CCCc1nnc(NC(=O)c2nc(S(=O)(=O)Cc3cccc(C)c3)ncc2Cl)s1	-25.5	-1.2	-7.6	30.1*	-13.3
COc1ccc(NC(=O)C2CSC3c4ccccc4C(=O)N23)cc1 (centres undefined)	-8.9	-1.7	-1.4	-3.4	31.6*
CS(=O)(=O)NCCNC(=O)c1cc(OCC(F)(F)F)ccc1OCC(F)(F)F	-0.8	0.3	-3.5	-3.3	30.8*
Cc1ccc(S(=O)(=O)Cc2ccc(C(=O)N3CCN(Cc4ccccc4)CC3)o2)cc1	.	-1.1	.	50.7*	-8.9
C/C(=N\NC(=O)c1ccc(C)cc1C)c1ccc(-n2ccnc2)cc1	3.5	0.6	-0.1	-4.4	3.5
CCOC(=O)c1ccc(-c2ccc3[nH]c4ccccc4c(=O)c3c2)cc1F	-0.8	-0.3	-2.3	8.8	30.9*
COc1ccc(C(=O)c2ccc(OC)c3cccc(O)c23)cc1OC	73.1*	0.2	4.2	12.7	-8.6
c1coc(CNC2CCCCCCC2)c1	20.6	-0.1	-2.1	0.7	-5.3
CC(CCc1ccccc1)NC(=O)COC(=O)c1ccc([N+](=O)[O-])cc1 (centres undefined)	4.6	-0.3	0.5	37.5*	-12.2
CCOc1ccc(/C=C2/C(=O)N(c3ccc(OC)cc3)C(=S)N2CC(=O)OC)cc1OCC	10.2	0.8	-4.1	-2.1	17.5
O=C(O)c1cnn(-c2nc(-c3cccc([N+](=O)[O-])c3)cs2)c1C(F)(F)F	-0.3	1.0	-1.2	-5.2	31.2*
CCC(=O)NCCSc1c[nH]c2ccccc12	-15.2	0.0	-1.2	5.7	-11.3
Cc1onc(-c2ccccc2)c1C(=O)NNC(=S)NC(=O)c1ccc(Cl)cc1Cl	-13.0	31.8*	-2.6	-4.0	30.3*
CCC1(C)N=C(N)Nc2nc3cc(C)c(C)cc3n21 (centres undefined)	-26.2	-0.6	0.2	-9.8	35.4*
COc1ccc(Cl)cc1NC(=O)NCC1CCN(Cc2cc(C)ccc2C)CC1	-6.5	0.7	-3.0	-27.6	54.6*
N#Cc1ccccc1NC(=O)COC(=O)COc1ccccc1[N+](=O)[O-]	-1.1	0.1	-0.1	4.4	-16.7
O=C(Nc1cccc(-n2cnnn2)c1)c1ccc(C(F)(F)F)cc1	-15.9	0.0	-1.5	-17.1	57.3*
C/C=C(/C)C(=O)Nc1cccc(C2=NOC3(C2)C[C@@H](C(N)=O)N(C(=O)CC(c2ccccc2)c2ccccc2)C3)c1 (some centres undefined)	-3.8	0.5	-1.7	37.0*	32.0*
CCc1ccc(/C=N/NC(=O)c2cc(-c3ccccc3OC)nc3ccccc23)s1	-13.7	-0.3	-3.8	-10.1	35.2*
COc1ccc(CCNC(=O)C(NS(=O)(=O)c2ccc3c(c2)CCN3C(C)=O)C(C)C)cc1OC (centres undefined)	.	-0.3	.	31.7*	4.7
COc1ccc(NC(=O)CCC(=O)Nc2ccc3nc(N4CCOCC4)cc(C)c3c2)c(OC)c1	-1.1	-0.4	4.4	-6.7	16.2
COc1cc(C2=NOC(C(=O)Nc3ccc4c(c3)OCO4)C2)cc(OC)c1OC (centres undefined)	4.9	-1.1	-0.1	10.6	-2.8
COCC(C)n1c(SCc2ccc(OC)c(F)c2)nc2ccccc2c1=O (centres undefined)	9.0	.	2.6	.	.
CC(C)NCC(O)c1ccc(O)c(O)c1 (centres undefined)	-2.2	5.0	-1.0	33.2*	17.3
COc1cc(C2=NOC(C(=O)Nc3ccc(C)cc3)C2)cc(OC)c1OC (centres undefined)	9.3	-0.7	-3.0	10.9	57.1*
CC(=O)C1CCC2C3CCC4=CC(=O)CCC4(C)C3(Br)C(=O)CC12C (centres undefined)	61.3*	.	10.6	.	.
